# From PubChem BioAssay (EPA / NIEHS)
# “And” between values parts separate entries of the source, which are not always exact repeats. Equal entries are not always repeated. Results filed as inconclusive are left out. Some compounds were tested as several samples or in several runs, with calls that do not always agree. The source made the active and inactive calls. How the source made its calls: active means hit-call score of the fitted dose curve at least 0.9, where 1 is the maximum; inconclusive means response in the unintended direction; inactive means score below 0.9.
# What was measured:
# [1] = molecular target: human Sirtuin 2 (SIRT2), SIRT2 (gene 22933) (UniProt Q8IXJ6); assay: NVS_ENZ_hSIRT2: NovaScreen (NVS) Enzymatic Assay for human Sirtuin 2 (SIRT2) (AID 2283217)
# Method in brief: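 Single-point duplicate screen at 25 uM, then concentration-response (max 50 uM) for chemicals passing threshold. Enzyme activity of recombinant human SIRT2 measured after 1 hr by fluorescence with mobility-shift separation of product; DMSO baseline.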
# [2] = molecular target: rabbit Imidazoline 2 Central (I2C), CKB (gene 100009085) (UniProt P00567); assay: NVS_ENZ_rabI2C: NovaScreen (NVS) Enzymatic Assay for rabbit Imidazoline 2 Central (I2C) (AID 2283228)
# rabbit Imidazoline 2 Central (I2C), CKB (gene 100009085), sequence (P00567 whole entry, looked up): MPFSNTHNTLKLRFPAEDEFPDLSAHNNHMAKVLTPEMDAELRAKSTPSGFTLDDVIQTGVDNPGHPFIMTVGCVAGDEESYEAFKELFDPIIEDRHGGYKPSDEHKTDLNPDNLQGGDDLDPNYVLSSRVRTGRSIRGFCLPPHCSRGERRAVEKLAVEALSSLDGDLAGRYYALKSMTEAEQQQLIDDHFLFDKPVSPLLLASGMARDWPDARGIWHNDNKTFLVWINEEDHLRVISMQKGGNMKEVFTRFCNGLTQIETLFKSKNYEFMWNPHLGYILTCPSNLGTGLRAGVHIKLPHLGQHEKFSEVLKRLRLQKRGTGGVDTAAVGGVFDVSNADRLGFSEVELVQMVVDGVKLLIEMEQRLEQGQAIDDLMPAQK
# Method in brief: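 Rabbit brain membranes, cell-free; readout by filter-based scintillation counting 1.5 hours after dosing, loss of signal vs DMSO. Initial duplicate test at 25 uM, then concentration-response with 50 uM top concentration.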
# [3] = molecular target: human SRC Proto-Oncogene, Non-receptor Tyrosine Kinase (SRC), SRC (gene 6714) (UniProt P12931); assay: NVS_ENZ_hSRC: NovaScreen (NVS) Enzymatic Assay for human SRC Proto-Oncogene, Non-receptor Tyrosine Kinase (SRC) (AID 2283223)
# human SRC Proto-Oncogene, Non-receptor Tyrosine Kinase (SRC), SRC (gene 6714), sequence (P12931 whole entry, looked up): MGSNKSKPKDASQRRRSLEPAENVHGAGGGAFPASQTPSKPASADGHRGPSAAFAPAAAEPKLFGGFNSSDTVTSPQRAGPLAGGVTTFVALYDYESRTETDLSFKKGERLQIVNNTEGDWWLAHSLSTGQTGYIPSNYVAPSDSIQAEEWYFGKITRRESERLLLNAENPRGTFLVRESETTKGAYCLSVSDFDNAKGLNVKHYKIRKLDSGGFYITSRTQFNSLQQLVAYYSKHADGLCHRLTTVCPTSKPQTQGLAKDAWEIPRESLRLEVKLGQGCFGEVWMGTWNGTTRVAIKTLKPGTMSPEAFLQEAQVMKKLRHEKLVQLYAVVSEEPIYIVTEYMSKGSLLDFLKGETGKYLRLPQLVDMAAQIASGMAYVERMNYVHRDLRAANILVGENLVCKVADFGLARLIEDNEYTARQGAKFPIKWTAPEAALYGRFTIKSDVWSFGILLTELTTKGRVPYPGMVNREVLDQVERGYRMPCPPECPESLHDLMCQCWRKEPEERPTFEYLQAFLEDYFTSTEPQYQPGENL
# Method in brief: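 Compounds passing 30% inhibition at 25 uM (duplicate) were titrated to a top concentration of 50 uM. Enzyme activity read by fluorescence with mobility-shift substrate/product separation after 1 h; DMSO baseline.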
# [4] = molecular target: human Tropomyosin Receptor Kinase A (TRKA), NTRK1 (gene 4914) (UniProt P04629); assay: NVS_ENZ_hTrkA: NovaScreen (NVS) Enzymatic Assay for human Tropomyosin Receptor Kinase A (TRKA) (AID 2283224)
# human Tropomyosin Receptor Kinase A (TRKA), NTRK1 (gene 4914), sequence (P04629 whole entry, looked up): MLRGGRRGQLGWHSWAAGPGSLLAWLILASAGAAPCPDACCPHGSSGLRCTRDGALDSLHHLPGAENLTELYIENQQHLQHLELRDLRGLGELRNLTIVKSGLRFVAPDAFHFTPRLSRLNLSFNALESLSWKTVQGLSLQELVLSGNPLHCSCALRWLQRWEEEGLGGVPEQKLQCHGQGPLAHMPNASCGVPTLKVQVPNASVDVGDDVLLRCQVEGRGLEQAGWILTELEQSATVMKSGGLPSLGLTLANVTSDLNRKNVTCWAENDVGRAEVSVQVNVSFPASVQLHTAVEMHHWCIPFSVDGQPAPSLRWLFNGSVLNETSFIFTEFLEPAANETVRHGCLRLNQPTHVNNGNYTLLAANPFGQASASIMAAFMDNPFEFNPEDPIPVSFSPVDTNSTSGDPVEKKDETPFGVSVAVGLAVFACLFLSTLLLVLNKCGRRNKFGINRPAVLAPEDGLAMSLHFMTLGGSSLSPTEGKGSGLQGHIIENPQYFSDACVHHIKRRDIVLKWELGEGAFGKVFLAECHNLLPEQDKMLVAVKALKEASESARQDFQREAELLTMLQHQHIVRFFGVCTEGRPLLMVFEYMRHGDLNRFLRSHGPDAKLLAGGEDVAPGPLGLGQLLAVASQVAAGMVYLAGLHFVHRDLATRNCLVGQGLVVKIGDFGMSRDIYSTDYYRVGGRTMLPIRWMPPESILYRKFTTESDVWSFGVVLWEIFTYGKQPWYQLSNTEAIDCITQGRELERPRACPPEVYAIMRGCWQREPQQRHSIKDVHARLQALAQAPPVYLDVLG
# Method in brief: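 Compounds were screened at 25 uM in duplicate, then concentration series to a 50 uM top for those meeting threshold (e.g. 30% inhibition). Enzyme was recombinant human TrkA, incubated 1 h. Product formation was quantified by fluorescence after mobility-shift separation.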
# [5] = molecular target: human Vascular Endothelial Growth Factor Receptor 2 (VEGFR2), KDR (gene 3791) (UniProt P35968); assay: NVS_ENZ_hVEGFR2: NovaScreen (NVS) Enzymatic Assay for human Vascular Endothelial Growth Factor Receptor 2 (VEGFR2) (AID 2283230)
# Method in brief: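 Cell-free recombinant VEGFR2 kinase, fluorescent substrate with electrophoretic mobility-shift separation; read 1 h after dosing. Screened at 25 uM in duplicate, hits to concentration-response up to 50 uM; loss-of-signal versus DMSO.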
# [6] = molecular target: human Protein Tyrosine Phosphatase Receptor Type M (PTPRM), PTPRM (gene 5797) (UniProt P28827); assay: NVS_ENZ_hPTPRM: NovaScreen (NVS) Enzymatic Assay for human Protein Tyrosine Phosphatase Receptor Type M (PTPRM) (AID 2283215)
# human Protein Tyrosine Phosphatase Receptor Type M (PTPRM), PTPRM (gene 5797), sequence (P28827 whole entry, looked up): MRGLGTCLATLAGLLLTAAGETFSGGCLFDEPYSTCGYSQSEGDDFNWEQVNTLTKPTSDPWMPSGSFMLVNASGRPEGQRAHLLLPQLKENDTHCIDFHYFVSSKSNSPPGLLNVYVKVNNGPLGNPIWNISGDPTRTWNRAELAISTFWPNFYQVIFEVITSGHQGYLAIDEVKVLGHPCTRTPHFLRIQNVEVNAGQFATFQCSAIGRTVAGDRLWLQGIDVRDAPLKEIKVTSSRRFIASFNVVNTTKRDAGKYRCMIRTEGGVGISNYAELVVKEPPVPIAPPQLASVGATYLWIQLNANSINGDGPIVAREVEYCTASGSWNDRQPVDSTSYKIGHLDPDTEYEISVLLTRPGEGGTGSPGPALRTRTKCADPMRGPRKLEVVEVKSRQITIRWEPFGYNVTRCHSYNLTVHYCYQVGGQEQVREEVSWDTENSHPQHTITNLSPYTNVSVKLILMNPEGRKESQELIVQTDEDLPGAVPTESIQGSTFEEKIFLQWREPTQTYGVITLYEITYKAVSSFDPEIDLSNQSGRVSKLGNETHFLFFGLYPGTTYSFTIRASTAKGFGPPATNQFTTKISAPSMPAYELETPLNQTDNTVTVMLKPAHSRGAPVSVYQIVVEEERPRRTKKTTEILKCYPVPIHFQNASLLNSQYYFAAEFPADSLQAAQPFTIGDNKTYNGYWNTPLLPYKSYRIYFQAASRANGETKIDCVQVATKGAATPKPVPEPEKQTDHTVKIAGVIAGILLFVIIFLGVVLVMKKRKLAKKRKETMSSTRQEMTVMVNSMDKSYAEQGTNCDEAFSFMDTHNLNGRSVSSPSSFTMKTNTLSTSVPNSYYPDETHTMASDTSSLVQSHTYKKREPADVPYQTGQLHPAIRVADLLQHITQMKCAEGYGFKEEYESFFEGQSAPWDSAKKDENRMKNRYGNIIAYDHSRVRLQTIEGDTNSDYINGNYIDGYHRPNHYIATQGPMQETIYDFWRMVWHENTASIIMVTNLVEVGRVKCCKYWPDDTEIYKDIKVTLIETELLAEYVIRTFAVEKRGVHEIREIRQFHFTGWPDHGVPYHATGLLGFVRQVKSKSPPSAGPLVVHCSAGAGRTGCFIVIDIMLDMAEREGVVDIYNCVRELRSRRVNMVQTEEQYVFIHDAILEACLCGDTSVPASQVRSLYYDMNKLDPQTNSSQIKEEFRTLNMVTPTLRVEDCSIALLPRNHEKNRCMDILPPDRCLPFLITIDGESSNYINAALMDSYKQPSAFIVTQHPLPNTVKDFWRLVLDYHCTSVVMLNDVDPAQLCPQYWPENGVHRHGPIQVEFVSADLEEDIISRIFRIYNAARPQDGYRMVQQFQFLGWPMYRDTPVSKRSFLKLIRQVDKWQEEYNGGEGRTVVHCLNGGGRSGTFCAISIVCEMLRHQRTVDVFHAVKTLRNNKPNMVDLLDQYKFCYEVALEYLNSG
# Method in brief: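 Read-out is fluorescence after electrophoretic separation of substrate and product, taken 1.33 h post-dosing with recombinant enzyme. Compounds screened at 25 uM in duplicate, then concentration series for actives; activity as signal loss relative to DMSO.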
# [7] = molecular target: human Sirtuin 1 (SIRT1), SIRT1 (gene 23411) (UniProt Q96EB6); assay: NVS_ENZ_hSIRT1: NovaScreen (NVS) Enzymatic Assay for human Sirtuin 1 (SIRT1) (AID 2283219)
# Method in brief: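 Cell-free recombinant SIRT1 with a fluorescent substrate; substrate and product separated by electrophoretic mobility shift and read by fluorescence intensity, 1 h after dosing. Primary screen at 25 uM in duplicate; hits re-run in concentration-response up to 50 uM, relative to DMSO.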
# [8] = molecular target: human Sirtuin 3 (SIRT3), SIRT3 (gene 23410) (UniProt Q9NTG7); assay: NVS_ENZ_hSIRT3: NovaScreen (NVS) Enzymatic Assay for human Sirtuin 3 (SIRT3) (AID 2283222)
# human Sirtuin 3 (SIRT3), SIRT3 (gene 23410), sequence (Q9NTG7 whole entry, looked up): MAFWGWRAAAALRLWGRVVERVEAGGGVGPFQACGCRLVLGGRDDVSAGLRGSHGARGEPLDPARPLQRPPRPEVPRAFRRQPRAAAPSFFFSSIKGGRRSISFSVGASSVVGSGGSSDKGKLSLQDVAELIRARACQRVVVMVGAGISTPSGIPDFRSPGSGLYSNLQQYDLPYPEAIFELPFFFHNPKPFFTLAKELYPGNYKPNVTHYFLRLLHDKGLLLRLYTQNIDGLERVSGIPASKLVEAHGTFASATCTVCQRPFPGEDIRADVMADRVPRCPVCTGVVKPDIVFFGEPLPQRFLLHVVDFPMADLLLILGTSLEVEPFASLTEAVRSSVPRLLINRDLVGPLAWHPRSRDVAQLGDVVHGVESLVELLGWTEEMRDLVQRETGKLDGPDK
# Method in brief: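 Cell-free enzyme assay with recombinant protein and fluorescent substrate, product separated by electrophoretic mobility shift; read 1 hour after dosing. Screened in duplicate at 25 uM, then singleton concentration-response up to 50 uM; loss of signal versus DMSO.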
# [9] = molecular target: human Vascular Endothelial Growth Factor Receptor 1 (VEGFR1), FLT1 (gene 2321) (UniProt P17948); assay: NVS_ENZ_hVEGFR1: NovaScreen (NVS) Enzymatic Assay for human Vascular Endothelial Growth Factor Receptor 1 (VEGFR1) (AID 2283226)
# Method in brief: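 Kinase activity of recombinant human VEGFR1 was read by fluorescence after electrophoretic separation of product from substrate, 1 h post-dosing; initial duplicate single-point testing at 25 uM, followed by concentration-series follow-up, with DMSO as baseline.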
# [10] = molecular target: human Vascular Endothelial Growth Factor Receptor 3 (VEGFR3), FLT4 (gene 2324) (UniProt P35916); assay: NVS_ENZ_hVEGFR3: NovaScreen (NVS) Enzymatic Assay for human Vascular Endothelial Growth Factor Receptor 3 (VEGFR3) (AID 2283229)
# human Vascular Endothelial Growth Factor Receptor 3 (VEGFR3), FLT4 (gene 2324), sequence (P35916 whole entry, looked up): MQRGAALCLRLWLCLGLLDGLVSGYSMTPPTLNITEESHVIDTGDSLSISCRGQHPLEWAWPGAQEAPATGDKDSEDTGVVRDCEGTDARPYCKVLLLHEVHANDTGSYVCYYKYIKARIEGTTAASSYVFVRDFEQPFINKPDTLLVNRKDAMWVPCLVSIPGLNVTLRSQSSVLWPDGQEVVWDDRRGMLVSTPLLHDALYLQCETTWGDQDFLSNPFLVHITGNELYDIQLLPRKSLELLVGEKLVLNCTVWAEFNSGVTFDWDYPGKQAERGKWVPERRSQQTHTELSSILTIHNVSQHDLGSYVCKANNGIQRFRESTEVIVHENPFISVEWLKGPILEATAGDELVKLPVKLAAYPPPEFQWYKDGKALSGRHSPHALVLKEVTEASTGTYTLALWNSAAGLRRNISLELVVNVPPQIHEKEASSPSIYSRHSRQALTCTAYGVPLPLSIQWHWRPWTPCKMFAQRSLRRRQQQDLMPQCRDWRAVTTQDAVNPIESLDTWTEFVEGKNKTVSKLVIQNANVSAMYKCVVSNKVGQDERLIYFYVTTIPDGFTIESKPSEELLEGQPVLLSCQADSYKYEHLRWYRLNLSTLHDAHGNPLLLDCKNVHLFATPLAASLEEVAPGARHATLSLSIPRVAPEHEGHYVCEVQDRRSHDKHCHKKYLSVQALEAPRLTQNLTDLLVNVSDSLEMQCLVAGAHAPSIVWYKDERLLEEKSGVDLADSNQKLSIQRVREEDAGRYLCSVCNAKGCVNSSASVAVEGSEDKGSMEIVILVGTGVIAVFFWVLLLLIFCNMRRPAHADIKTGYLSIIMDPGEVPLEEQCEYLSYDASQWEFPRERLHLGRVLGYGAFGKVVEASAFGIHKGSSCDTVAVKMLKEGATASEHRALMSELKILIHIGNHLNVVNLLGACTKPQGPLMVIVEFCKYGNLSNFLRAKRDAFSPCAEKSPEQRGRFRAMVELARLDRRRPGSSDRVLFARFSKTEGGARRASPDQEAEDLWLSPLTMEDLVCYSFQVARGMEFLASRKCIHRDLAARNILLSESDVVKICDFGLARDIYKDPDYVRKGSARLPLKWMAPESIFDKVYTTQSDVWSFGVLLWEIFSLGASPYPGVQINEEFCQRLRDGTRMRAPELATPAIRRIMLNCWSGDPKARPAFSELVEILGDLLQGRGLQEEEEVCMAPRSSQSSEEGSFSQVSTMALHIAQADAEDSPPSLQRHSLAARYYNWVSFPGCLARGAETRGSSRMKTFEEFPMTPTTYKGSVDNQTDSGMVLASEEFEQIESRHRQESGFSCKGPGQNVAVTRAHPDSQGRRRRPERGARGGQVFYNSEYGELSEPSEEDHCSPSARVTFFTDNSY
# Method in brief: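 Chemicals first run in duplicate at 25 uM, with actives re-tested in concentration series to a top of 50 uM. Recombinant VEGFR3 activity measured after 1 h via fluorescence with mobility-shift product separation; inhibition fitted relative to DMSO.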
smiles,measurement,setting,value
O=C(O)c1ccccc1,outcome,[1],inactive
C=CCOC(Cn1ccnc1)c1ccc(Cl)cc1Cl (stereo unspecified),AC50,[1],15.1 µM (active)
same,AC50,[2],25 µM (active)
c1ccc2[nH]c(-c3cscn3)nc2c1,AC50,[3],25 µM (active)
same,AC50,[4],8.41 µM (active)
same,AC50,[2],4.07 µM (active)
N[C@@H](Cc1cc(I)c(Oc2ccc(O)c(I)c2)c(I)c1)C(=O)O,AC50,[5],6.72 µM (active)
CC(C)CCCCCCc1ccc(O)cc1,outcome,[6],inactive
same,outcome,[7],inactive
same,outcome,[4],inactive
CCCN(CCC)c1c([N+](=O)[O-])cc(C(F)(F)F)c(N)c1[N+](=O)[O-],outcome,[6],inactive
CCCCC(CC)CN1C(=O)C2C3C=CC(C3)C2C1=O (stereo unspecified),outcome,[2],inactive
S=C([S-])NCCNC(=S)[S-].[Mn+2],AC50,[6],8.13 µM (active)
same,AC50,[1],14.1 µM (active)
same,AC50,[7],15.4 µM (active)
same,AC50,[8],7.6 µM (active)
same,outcome,[2],inactive
same,AC50,[5],13.8 µM (active)
CC1(C)C(C=C(Cl)Cl)C1C(=O)OCc1cccc(Oc2ccccc2)c1 (stereo unspecified),outcome,[1],inactive
O=C(Nc1ccc([N+](=O)[O-])cc1Cl)c1cc(Cl)ccc1O,outcome,[6],inactive
O=C(c1ccc(O)cc1O)c1ccc(O)cc1O,AC50,[3],15 µM (active)
same,AC50,[4],25 µM (active)
same,AC50,[9],25 µM (active)
same,AC50,[5],14.6 µM (active)
COCCO,outcome,[9],inactive
same,outcome,[10],inactive
N#CSCSc1nc2ccccc2s1,AC50,[7],10.7 µM (active)
same,outcome,[5],inactive
COc1nc(C)nc(NC(=O)NS(=O)(=O)c2ccccc2OCCCl)n1,outcome,[6],inactive
Oc1ccc(C(c2ccc(O)cc2)C(Cl)(Cl)Cl)cc1,AC50,[6],46.5 µM (active)
same,AC50,[1],17 µM (active)
same,AC50,[8],19.4 µM (active)
same,AC50,[4],15 µM (active)
CC(C)(c1ccc(O)cc1)c1ccc(O)cc1,outcome,[7],inactive
same,AC50,[4],15.4 µM (active)
same,outcome,[9],inactive
same,outcome,[10],inactive
same,outcome,[5],inactive
Cc1nn(C)c(Oc2ccccc2)c1C=NOCc1ccc(C(=O)OC(C)(C)C)cc1,AC50,[1],6.6 µM (active)
O=C(O)C1(C(=O)Nc2ccc(Cl)cc2Cl)CC1,AC50,[6],12.4 µM (active)
same,AC50,[10],14.9 µM (active)
same,outcome,[5],inactive
CCOC(=O)c1ccc(O)cc1,outcome,[10],inactive
S=C(S)NCCNC(=S)S.[Mn+2].[S-]C([S-])=NCCN=C([S-])[S-].[Zn+2],AC50,[1],4.58 µM (active)
same,outcome,[1],inactive
same,AC50,[7],3.63 µM (active) and 4.01 µM (active) and 3.03 µM (active)
same,AC50,[8],25 µM (active)
same,outcome,[8],inactive
same,AC50,[3],1.47 µM (active)
same,AC50,[4],22.1 µM (active)
same,AC50,[9],7.01 µM (active)
same,outcome,[9],inactive
same,AC50,[2],1.34 µM (active)
same,outcome,[2],inactive
same,AC50,[10],2.42 µM (active) and 1.31 µM (active)
same,AC50,[5],4.23 µM (active) and 3.35 µM (active)
